Measured values published in PubChem BioAssay (Tox21).
Where “and” joins values, the source holds several entries; their conditions need not be identical. Identical values can stand only once. Records with an inconclusive call do not appear. Some structures have more than one record in an assay (separate samples or runs), and their calls can disagree. Calls of active or inactive are those of the source. Unless noted, calls come from the whole dose curve; as a rule, active = well fitted curve in the direction sought with a large enough effect in the repeat runs; inconclusive = weak or mixed curves; inactive = no such curve, though single readings can be large; an effect the other way counts as inactive or inconclusive. Residues, ends and D or L forms follow the SMILES beside them.

Legend:
[1] = qHTS assay for small molecule agonists of the p53 signaling pathway (AID 651631; calls by dose curve; note: nearly all actives have a fitted effect of over 15% in size; note: potency is the fitted concentration of half-maximal effect); settings: HCT-116 p53RE-bla reporter, beta-lactamase FRET ratio, 16 h; series mostly up to 73.3 µM
Summary of the method: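 Fluorescence intensity from cleaved LiveBLAzer B/G substrate (2 h, room temperature) served as the signal. Beforehand, HCT-116 reporter cells bearing p53 response elements were treated 16 h at 37 °C with DMSO-dissolved compounds.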

[2] = qHTS assay for small molecules that induce genotoxicity in human embryonic kidney cells expressing luciferase-tagged ATAD5 (AID 651632); settings: HEK293T ATAD5-luciferase induction, 16 h; series mostly up to 83.3 µM; note: nearly all actives have a fitted effect of over 15% in size; note: potency is the fitted concentration of half-maximal effect
Summary of the method: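 Luminescent reporter readout, HEK293T ATAD5-luc line: 16 hr drug exposure (37C, 5% CO2) followed by Amplite, 30 min RT.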

[3] = qHTS assay for small molecule agonists of the p53 signaling pathway - cell viability (AID 651633; calls by dose curve; note: nearly all actives have a fitted effect of over 30% in size; note: potency is the fitted concentration of half-maximal effect); settings: p53RE-bla HCT-116 viability, ATP luminescence, 16 h; series mostly up to 83.3 µM
Summary of the method: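 Viability counter-read: CellTiter-Glo luminescence (30 min, room temperature) in the same p53RE-bla plates. These plates had been exposed to compounds for 16 h at 37 C.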

[4] = qHTS assay for small molecules that induce genotoxicity in human embryonic kidney cells expressing luciferase-tagged ATAD5 - cell viability (AID 651634; calls by dose curve; note: nearly all actives have a fitted effect of over 25% in size; note: potency is the fitted concentration of half-maximal effect); settings: HEK293T ATAD5-luc cells viability, CellTiter-Fluor, 15.5 h; series mostly up to 83.3 µM
Summary of the method: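 Viability read: CellTiter-Fluor fluorescence, 30 min at 37C. Cells: HEK293T, luciferase-tagged ATAD5. Exposure: 15.5 hr, 37C, 5% CO2, compound or DMSO vehicle.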

[5] = qHTS assay for small molecule disruptors of the mitochondrial membrane potential - cell viability (AID 720634; calls by dose curve; note: nearly all actives have a fitted effect of over 20% in size; note: potency is the fitted concentration of half-maximal effect); settings: HepG2 viability, ATP luminescence (CellTiter-Glo), 1 h; series mostly up to 83.2 µM
Summary of the method: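 HepG2, 1 hr compound, 37 C. ATP luminescence via CellTiter-Glo, 30 min RT, same well as m-MPI.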

[6] = qHTS assay for small molecule disruptors of the mitochondrial membrane potential (AID 720635); settings: HepG2 mitochondrial membrane potential, Mito-MPS dye ratio; series mostly up to 83.2 µM; note: potency is the fitted concentration of half-maximal effect
Summary of the method: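 Mitochondrial membrane potential tracked with Mito-MPS dye, red aggregates (ex 540/em 590 nm) against green monomers (ex 490/em 535 nm). Compound treatment 1 hr at 37C, dye 30 min in HepG2.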

[7] = qHTS assay to test for compound auto fluorescence at 590 nm (red) in HepG2 cells (AID 720674); settings: HepG2 autofluorescence, red 540/590 nm, 1 h; series mostly up to 91.3 µM
Summary of the method: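 Red autofluorescence (Ex/Em 540/590 nm, Rose Bengal sodium equivalents) was measured in HepG2 cells, 2,000 per well in MEM plus 10% FBS, plated overnight at 37 C. Readings were taken 1 hr after adding 23 nL compound or DMSO, at 37 C and 5% CO2.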

[8] = qHTS assay to test for compound auto fluorescence at 535 nm (green) in HepG2 cells (AID 720675); settings: green autofluorescence 485/535 nm, 1 h; series mostly up to 91.3 µM
[9] = qHTS assay to test for compound auto fluorescence at 590 nm (red) in HEK293 cells (AID 720679); settings: red autofluorescence 540/590 nm; series mostly up to 91.3 µM
Summary of the method: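 We plated HEK293 cells in 10% dialyzed FBS medium, let them adhere for 4-5 hr, then added 23 nL compound. Overnight at 37C and 5% CO2 preceded fluorescence measurement at 540/590nm.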

[10] = qHTS assay to test for compound auto fluorescence at 460 nm (blue) in HEK293 cells (AID 720678); settings: blue autofluorescence 405/460 nm; series mostly up to 91.3 µM
Summary of the method: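 Triamterene serves as the blue fluorophore standard. Compound signal at 405/460 nm is read in HEK293 wells (2,000 cells, 10% dialyzed FBS) after overnight treatment at 37C.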

Measured: Potency

NNC(=O)c1ccncc1
not listed: [10]
inactive: all other assays above

CCCNC(=O)NS(=O)(=O)c1ccc(Cl)cc1
inactive: all assays above

CC(O)CN(CCN(CC(C)O)CC(C)O)CC(C)O (stereo unspecified)
inactive: all assays above

O=c1cc[nH]c(=S)[nH]1
not listed: [10]
inactive: all other assays above

Cc1cc(=O)n(-c2ccccc2)n1C
inactive: all assays above

Nc1ccc(S(=O)(=O)Nc2nccs2)cc1
not listed: [10]
inactive: all other assays above

CC(O)C(=O)O (stereo unspecified)
not listed: [10]
inactive: all other assays above

CCCCC(CC)COC(=O)/C=C/c1ccc(OC)cc1 (stereo unspecified)
active: [6] 54.2 µM
inactive: all other assays above

CCOc1ccc(NC(=O)CC(C)O)cc1 (stereo unspecified)
not listed: [10]
inactive: all other assays above

NC(=O)c1ccccc1O
inactive: all assays above

CC(C)(Oc1ccc(C2CC2(Cl)Cl)cc1)C(=O)O (stereo unspecified)
inactive: all assays above

Cc1noc(NS(=O)(=O)c2ccc(N)cc2)c1C
inactive: all assays above

c1ccc2[nH]ccc2c1
inactive: all assays above

CCCN(CCC)S(=O)(=O)c1ccc(C(=O)O)cc1
inactive: all assays above

NC(N)=NC(=O)c1nc(Cl)c(N)nc1N
not listed: [10]
inactive: all other assays above

O=C(O)c1cc(N=Nc2ccc(S(=O)(=O)Nc3ccccn3)cc2)ccc1O
active: [4] 23.7 µM and 27.4 µM and 48.6 µM
not listed: [10]
inactive: all other assays above

Oc1ccc(/C=C/c2cc(O)cc(O)c2)cc1
inactive and 54.5 µM (active): [3]
active: [1] 54.5 µM | [2] 2.54 µM and 2.46 µM and 3.06 µM | [4] 24.3 µM | [6] 2.11 µM and 692 nM and 969 nM
not listed: [10]
inactive: all other assays above

O=S(=O)(O)c1ccc2cc(O)ccc2c1
inactive: all assays above

Cc1cc(=O)[nH]c(=S)[nH]1
not listed: [10]
inactive: all other assays above

COc1ccc2[nH]cc(CCNC(C)=O)c2c1
not listed: [10]
inactive: all other assays above

CC(=O)NS(=O)(=O)c1ccc(N)cc1
not listed: [10]
inactive: all other assays above

O=C(O)CCCCCCCC(=O)O
not listed: [10]
inactive: all other assays above

O=C(O)c1cccc([N+](=O)[O-])c1
inactive: all assays above

NC(=O)NC1NC(=O)NC1=O (stereo unspecified)
inactive: all assays above

CC1(C)[C@@H]2CC[C@@]1(C)C(=O)C2
inactive: all assays above

CCCCOC(=O)CC(CC(=O)OCCCC)(OC(C)=O)C(=O)OCCCC
active: [6] 8.73 µM
inactive and 7.78 µM (active): [5]
inactive: all other assays above

Nc1ccc(O)c(C(=O)O)c1
not listed: [10]
inactive: all other assays above

CCCC(O)C(CC)CO (stereo unspecified)
inactive: all assays above

Nc1ccc(S(=O)(=O)c2ccc(N)cc2)cc1
inactive: all assays above

CCCCCCCCCCCCCCCC(=O)O
inactive: all assays above

Nc1ccc(C(=O)O)cc1
not listed: [10]
inactive: all other assays above

O=C(O)c1[nH]n(-c2ccc(S(=O)(=O)O)cc2)c(=O)c1N=Nc1ccc(S(=O)(=O)O)cc1
active: [4] 30.7 µM and 57.1 µM
not listed: [10]
inactive: all other assays above

COC(=O)[C@H](Cc1ccccc1)NC(=O)[C@@H](N)CC(=O)O (H-Asp-Phe-OMe)
inactive: all assays above

Nc1ccn([C@H]2CC[C@@H](CO)O2)c(=O)n1
not listed: [10]
inactive: all other assays above

NC(=O)c1cnccn1
not listed: [10]
inactive: all other assays above

Cc1ccc(O)cc1
inactive: all assays above

OCCc1ccccc1
not listed: [2]
inactive: all other assays above

Cn1c(=O)c2[nH]cnc2n(C)c1=O
inactive: [1] | [3] | [5] | [7] | [8] | [9]

CNC[C@H](O)c1cccc(O)c1
not listed: [2] | [10]
inactive: all other assays above

Cc1ccccc1C(OCCN(C)C)c1ccccc1 (stereo unspecified)
not listed: [1] | [6] | [10]
inactive: all other assays above

NC(N)=O
not listed: [1] | [10]
inactive: all other assays above

NS(=O)(=O)c1cc(C(=O)O)c(NCc2ccco2)cc1Cl
inactive: [2] | [4] | [5] | [7] | [8] | [9]

OC(Cn1cncn1)(Cn1cncn1)c1ccc(F)cc1F
not listed: [1]
inactive: all other assays above

O=c1ccc2ccccc2o1
not listed: [10]
inactive: all other assays above

CCC1(c2ccccc2)C(=O)NCNC1=O
not listed: [2] | [4]
inactive: all other assays above

Cc1ccc(C)c(OCCCC(C)(C)C(=O)O)c1
not listed: [1] | [3]
inactive: all other assays above

O=C(O)C(=O)O
not listed: [1] | [10]
inactive: all other assays above

O=C(c1ccccc1)c1ccccc1
not listed: [2] | [4] | [6]
inactive: all other assays above

O=C(O)CS
not listed: [1] | [10]
inactive: all other assays above

O=C(O)c1cccnc1
inactive: [4] | [5] | [6] | [7] | [8] | [9]

O=C(C1CCCCC1)N1CC(=O)N2CCc3ccccc3C2C1 (stereo unspecified)
inactive: [4] | [5] | [6] | [7] | [8] | [9]

C1N2CN3CN1CN(C2)C3
not listed: [10]
inactive: all other assays above

CCCCC1C(=O)N(c2ccccc2)N(c2ccccc2)C1=O
not listed: [5] | [6] | [10]
inactive: all other assays above

O=NO
not listed: [1] | [2] | [10]
inactive: all other assays above

O=C(O)CCC(=O)O
not listed: [1]
inactive: all other assays above

O=C(c1ccccc1)C(O)c1ccccc1 (stereo unspecified)
not listed: [1] | [5] | [6]
inactive: all other assays above

Cc1cn([C@H]2C[C@H](N=[N+]=[N-])[C@@H](CO)O2)c(=O)[nH]c1=O
not listed: [2] | [4] | [10]
inactive: all other assays above

COc1c2occc2cc2ccc(=O)oc12
not listed: [2] | [4] | [6]
inactive: all other assays above

CC(O)CO (stereo unspecified)
not listed: [10]
inactive: all other assays above

CC(=O)Nc1nnc(S(N)(=O)=O)s1
not listed: [10]
inactive: all other assays above

Cn1cc[nH]c1=S
not listed: [1] | [3] | [10]
inactive: all other assays above

C[C@]12C=CC(=O)C=C1CC[C@@H]1[C@@H]2[C@@H](O)C[C@@]2(C)[C@H]1CC[C@]2(O)C(=O)CO
not listed: [6] | [10]
inactive: all other assays above

N=C(N)c1ccc(OCCCCCOc2ccc(C(=N)N)cc2)cc1
not listed: [1] | [6] | [10]
inactive: all other assays above

O=C(O)CCCCC(=O)O
inactive: [1] | [3] | [7] | [8] | [9]

C/C=C/c1ccc(OC)cc1
not listed: [1] | [2] | [6]
inactive: all other assays above

Cc1ccc(S(=O)(=O)NC(=O)NN2CCCCCC2)cc1
not listed: [1] | [10]
inactive: all other assays above

O=S(=O)(O)NC1CCCCC1
inactive: [4] | [5] | [7] | [8] | [10] | [9]

O=C1NC(=O)c2ccccc21
not listed: [1] | [2]
inactive: all other assays above

CC(=O)OCC(COC(C)=O)OC(C)=O
not listed: [1]
inactive: all other assays above

CC(C)[C@@H]1CC[C@@H](C)C[C@H]1O
not listed: [1]
inactive: all other assays above

CCCC(CCC)C(=O)O
not listed: [1] | [3] | [10]
inactive: all other assays above

O=C1CN(/N=C/c2ccc([N+](=O)[O-])o2)C(=O)N1
active: [6] 21.1 µM and 21.6 µM and 21.7 µM
not listed: [4] | [10]
inactive: all other assays above
